Results reported in PubChem BioAssay AID1117319 (Southern Research Institute, 2015).
Screen size: about 260,000 compounds; about 1,500 (0.58%) were called active. About 5% were inconclusive and are not listed.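 The calls were made as follows: active = inhibition above a set limit at one or more doses, reproduced on every date tested; inconclusive = results disagree between test dates, or hit never tested in dose response; inactive = the rest.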 Not all results are given here. Results with a measured potency or affinity are listed apart.

Target: Virion infectivity factor (Human immunodeficiency virus type 1 group M subtype B (isolate BH10)) + Virion infectivity factor (Human immunodeficiency virus type 1 group M subtype B (isolate BRU/LAI)) + Virion infectivity factor (Human immunodeficiency virus type 1 group M subtype B (isolate PCV12)) + Virion infectivity factor (Human immunodeficiency virus type 1 group M subtype B (isolate HXB2)) + DNA dC->dU-editing enzyme APOBEC-3G (Homo sapiens) (UniProt P69720+P69721+P69722+P69723+Q9HC16)
Test: inhibitors of Vif binding to APOBEC3G peptide, primary screen, biochemical, TR-FRET, GST-Vif 1-94, biotin-A3G peptide, dose response retest (AID 1117319);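 also: Vif residues 1-94 fused to GST binding biotinylated APOBEC3G peptide 110-148; 0% = full assay without inhibitor and 100% = GST in place of GST-Vif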
Details: hits give high values

inhibition, inactive:
CCOC(=O)n1c(=O)oc2cc(S(=O)(=O)N3CCOCC3)ccc21 9.96%
COc1ccc(Cc2nnc(SCC(=O)NCc3ccco3)o2)cc1 3.47%
COc1cc(-c2nnc(-c3cccs3)o2)cc(OC)c1OC 2.65%
COc1ccc(-c2nnc(-c3cccs3)o2)cc1OC 25.2%
Cc1ccc(C(=O)N[C@H](C(=O)OCC(=O)c2ccc[nH]2)C(C)C)cc1 -7.75%
O=C1NC(=S)NC1=Cc1ccc(O)cc1 4.35%
Cc1ccc2c(c1)/C(=C/c1ccco1)C(=O)N2 6.3%
O=C1NC(=S)NC1=Cc1ccccc1O -3.79%
O=C1C(=Cc2ccco2)C(=O)c2ccccc21 -3.58%
Cc1ccc(/C(O)=C2/C(=O)C(=O)N(c3ccccn3)C2c2cccc([N+](=O)[O-])c2)cc1 (configuration not stated) 1.22%
O=C(Nn1cnnc1)c1ccc(Cl)c([N+](=O)[O-])c1 -7.17%
CCN(CC)C(=O)[C@H]1C[C@H](CC(=O)NCc2ccco2)C(=O)N2CCc3c([nH]c4cc(-c5ccco5)ccc34)[C@]12C -1.87%
O=C(O)CCCNC(=O)c1cncc(Br)c1 -4.15%
COc1cc(-c2nnc3n2CCCCC3)cc(OC)c1OC -1.21%
Cc1ccc(NC(=O)C(NC2CCCC2)c2ccccc2)cc1Cl (configuration not stated) 21.3%
N#C/C(=C\c1ccc(Sc2nc3ccccc3[nH]2)o1)c1ccccc1 4.57%
C=CCN1C(=O)S/C(=C/c2ccc(Sc3nc4ccccc4[nH]3)o2)C1=O -2.89%
O=C1NN(c2ccccc2)C(=O)/C1=C/c1ccc(Sc2ccc(Cl)cc2)o1 -5.35%
N#C/C(=C/c1ccc(Sc2nc3ccccc3[nH]2)o1)c1cccc(F)c1 25.4%
CC(C)N=C1NN=C(c2cccs2)C(CC(=O)O)S1 (configuration not stated) 1.51%
CCOc1ncccc1C(=O)OCC(=O)Nc1c(C)cc(C)cc1C 2.59%
Nc1c(C(=O)Nc2ccccc2)sc2nc3c(c(-c4ccco4)c12)CCCC3 -0.46%
Nc1c(C(=O)Nc2ccccc2)sc2nc3c(c(-c4ccco4)c12)CCC3 13.2%
COc1cc(/C=C2/CC/C(=C/c3ccc(O)c(OC)c3)C2=O)ccc1O 32.3%
COc1cc(/C=C2\CC/C(=C\c3cc(OC)c(OC)c(OC)c3)C2=O)cc(OC)c1OC 2.04%
COc1cc(/C=C2\CCC/C(=C\c3ccc(O)c(OC)c3)C2=O)ccc1O 3.35%
COc1ccc(/C=C2\CC/C(=C\c3ccc(OC)c(OC)c3)C2=O)cc1OC -3.91%
